Data published in article PMC4552634, “A New Set of Chemical Starting Points with Plasmodium falciparum Transmission-Blocking Potential for Antimalarial Drug Discovery” (PLoS ONE, 2015).
Like-named read-outs stand apart in the source and are kept apart here. In all, about 13,000 compounds went through this assay and about 3,200 (25%) showed an effect of 50% or more. The list shows a part of the results.

Tested on: P. falciparum stage V gametocytes
Design: BacTiter-Glo ATP luminescence viability of purified stage V gametocytes in 384-well plates, per cent inhibition versus DMSO
Details: 48 h, 5 µM, inhibitor

## CN(C)c1ccc(C=C2SC(=O)NC2=Nc2ccccc2)cc1 [TCMDC-123738]
  % Inhibition: 34.75%

## Cc1noc(C)c1-c1cccc(CNCc2ccc(-c3ccc(-c4nc5cc(C(F)(F)F)ccc5[nH]4)s3)cc2)c1.O=C(O)C(F)(F)F [TCMDC-133062]
  % Inhibition: 33.98%

## Cc1cccc2c(N=NC(=S)N(C)C)c(O)[nH]c12 [TCMDC-137626]
  % Inhibition: -58.93%

## CS(=O)(=O)c1cccc(-c2ccc3oc(C(N)=O)c(NC(=O)c4cccs4)c3c2)c1 [TCMDC-138862]
  % Inhibition: 19.31%

## Cc1nc2nc(N)nc(N)c2c(C)c1Cc1ccc(O)cc1 [TCMDC-137637]
  % Inhibition: -12.62%

## N#CC(NC(=O)C=Cc1ccccc1)c1ccccc1 (stereo not shown) [TCMDC-131635]
  % Inhibition: -0.4742%

## O=C(/C=C/c1ccc(C(F)(F)F)cc1)NCCCCCN1CCC(c2c[nH]c3ccccc23)CC1 [TCMDC-139209]
  % Inhibition: 23.24%

## COc1ccc(-c2ccc(NC(=O)c3cccc(Cl)c3)cc2)cc1CN1CCC(O)CC1 [TCMDC-133334]
  % Inhibition: 46.17%

## O=C(Nc1ccc(Cn2ncc(N3CCCNCC3)c(Cl)c2=O)cc1)Nc1ccc(-c2ccccc2)cc1 [TCMDC-141928]
% Inhibition
  % Inhibition: -32.1%

## O=C(/C=C/c1ccc(-c2nc3ccc(Cl)cc3[nH]2)cc1)NCc1cccc(F)c1 [TCMDC-140444]
  % Inhibition: -5.382%

## COC(=O)c1ccc2c(-c3nc4ccc(OC)cc4[nH]3)c[nH]c2c1 [TCMDC-135457]
  % Inhibition: 32.14%

## O=C(c1cnn(-c2ccccc2)c1C(F)(F)F)N1CCN(c2ccnc3cc(Cl)ccc23)CC1 [TCMDC-123790]
  % Inhibition: -13.06%

## CC(CNc1nc(NCC(c2ccccc2)c2ccccc2)c2[nH]cnc2n1)c1ccccc1 (stereo not shown) [TCMDC-131859]
  % Inhibition: -14.76%

## Cc1cnc(Nc2ccccc2)nc1N[C@@H](CCCN)C(=O)Nc1ccccc1 [TCMDC-134915]
  % Inhibition: 85.94%

## COc1ccc(C(=O)N2CCC(CN3CCOC(c4ccccc4)(c4ccccc4)C3)CC2)cc1 [TCMDC-136347]
  % Inhibition: 57.99%

## O=C(NC1CCN(Cc2ccccc2)CC1)c1cc(-c2cccnc2)nc2ccc(Cl)cc12 [TCMDC-125223]
  % Inhibition: -0.2191%

## COc1cccc(O)c1CNCC(O)c1cccc(C(F)(F)F)c1 (stereo not shown) [TCMDC-140396]
  % Inhibition: -36.87%

## O=C(C=C1c2ccccc2-c2ccccc21)NC1CCC(CN2CCC(c3c[nH]c4ccccc34)CC2)CC1 (stereo not shown) [TCMDC-139918]
% Inhibition
  % Inhibition: -14.57%

## Cc1[nH]c(C)c(Cc2ccc(Oc3ccc(OC(F)(F)F)cc3)cc2)c(=O)c1Br [TCMDC-134530]
  % Inhibition: -23.78%

## CCCNCc1ccc(-c2ccc(CN(Cc3ccc4c(c3)OCO4)C(=O)[C@H]3CCCO3)cc2)nc1 [TCMDC-141531]
  % Inhibition: 105.6%

## O=C(NC1CC1)c1ccc(Cn2c(SCc3cccc([N+](=O)[O-])c3)nc3ccccc3c2=O)cc1 [TCMDC-123577]
  % Inhibition: 43.52%

## CN1CCN(c2ccc(Nc3c4ccccc4nc4ccccc34)cc2)CC1 [TCMDC-123912]
  % Inhibition: 39.23%

## COc1ccc(-c2cccc(NC(=O)c3ccc(C#N)cc3)c2)cc1CN1CCCN(C)CC1 [TCMDC-132609]
  % Inhibition: -22.05%

## CC1(C)C(=O)Nc2ccc3c(c21)CC1SC(=O)NN=C31 (stereo not drawn) [TCMDC-131539]
  % Inhibition: 68.11%

## NCC1CCCN1Cc1ccc(-c2cccc(-c3nc4ccc(C(F)(F)F)cc4[nH]3)c2)cc1 (stereo not shown) [TCMDC-132990]
  % Inhibition: 70.04%

## NCCCOc1cnc(-c2ccccc2)c2nc(-c3nonc3N)n(CCc3ccccc3)c12 [TCMDC-136216]
  % Inhibition: 116.7%

## O=C(NC1CCCCC1)c1ccc(O)c(-c2cccc(C(F)(F)F)c2)c1 [TCMDC-140163]
  % Inhibition: -1.763%

## CN(C)CCNC(=O)N1CCCN(c2ncnc3cc(-c4ccc(Cl)cc4)sc23)CC1 [TCMDC-134387]
  % Inhibition: 97.42%

## CCN1CCC(N(Cc2ccc(-c3ccc(C(F)(F)F)cc3)cc2)C(=O)Cn2c(CCc3cccc(F)c3F)cc(=O)c3c2CCCC3)CC1 [TCMDC-141326]
  % Inhibition: 67.51%

## Nc1nc(N)c2c(Cc3ccc(Br)cc3)cccc2n1 [TCMDC-137800]
  % Inhibition: 14.7%

## O=C(CNCC1CCCCC1)Nc1cc(C(F)(F)F)ccc1Cl [TCMDC-124505]
  % Inhibition: 6.087%

## Cc1ccc(C)c(CC(=O)N2CCC(n3c(C)nc4ccc(F)cc43)CC2)c1 [TCMDC-124790]
  % Inhibition: 89.97%

## CC(=O)C1=NN(c2ccc(C)cc2)C(c2cccs2)N1c1ccccc1 (stereo not drawn) [TCMDC-125627]
  % Inhibition: -78.13%

## Cc1nnsc1C(=O)Nc1cccc(-c2ccc(-c3nc4ccccc4[nH]3)cc2)c1 [TCMDC-137083]
  % Inhibition: 11.59%

## Cc1[nH]c(C)c(-c2ccc(-c3ccc(OC(F)(F)F)cc3)cc2)c(=O)c1Cl [TCMDC-136060]
  % Inhibition: 114.3%

## CN1CCC(c2c[nH]c3ccc(NC(=O)Nc4ccc(-c5ccncc5)cc4Cl)cc23)CC1 [TCMDC-139180]
  % Inhibition: -1.977%

## CC1=C(C(=O)NC2CCC(CN3CCC(c4c[nH]c5ccccc45)CC3)CC2)Cc2ccccc21 (stereo not shown) [TCMDC-139765]
% Inhibition
  % Inhibition: -59.52%

## NCc1ccc(-c2ccc3c(N)nccc3c2)cc1 [TCMDC-133718]
  % Inhibition: 107.3%

## CC1CCC(NC(=O)c2nn(-c3ccc(Cl)cc3)c(=O)c3ccccc23)CC1 (stereo not drawn) [TCMDC-124775]
  % Inhibition: -0.9327%

## COc1ccc(CN2CCC(CNCCc3c(Cl)cccc3Cl)CC2)cc1 [TCMDC-141345]
  % Inhibition: 89.6%

## O=C(Nc1ccc(OC2CCN(Cc3ccsc3)C2)c(Cl)c1)c1cccs1 (stereo not drawn) [TCMDC-133948]
  % Inhibition: 17.98%

## O=C(C=C1c2ccccc2-c2ccccc21)NC1CCC(CN2CCC(c3c[nH]c4ccccc34)CC2)CC1 (stereo not shown) [TCMDC-139906]
% Inhibition
  % Inhibition: -40.53%

## CN(C)CCOc1cc(NC(=O)Nc2ccc(-c3ccncc3)c(C(F)(F)F)c2)ccc1Cl [TCMDC-139224]
  % Inhibition: -31.22%

## CCOC(=O)c1ccc(N2CCN(c3cc(Cl)ccc3C)CC2)c(NC(=O)Nc2ccc(Cl)c(Cl)c2)c1 [TCMDC-124007]
  % Inhibition: -37.8%

## O=C(Nc1cccc(-c2ccc(-c3nc4ccc(C(F)(F)F)cc4[nH]3)cc2)c1)c1ccncc1 [TCMDC-136967]
  % Inhibition: -31.79%

## CC(Cc1ccc(-c2nc3ccccc3[nH]2)cc1)NCC(O)c1cccc(C(F)(F)F)c1 (stereo not shown) [TCMDC-131524]
  % Inhibition: -16.53%

## Cc1cccc(CN2CCN(c3ncc(C(=O)NC4CC4)cc3Cl)CC2)c1 [TCMDC-134604]
  % Inhibition: 4.534%

## CC(CCCCC(=O)Nc1ccc(CC(C)NCCc2cccc(Cl)c2)cc1)NCCc1cccc(Cl)c1 (stereo not shown) [TCMDC-139799]
  % Inhibition: 105.4%

## Cc1cccc2[nH]c(-c3ccc(-c4ccc(CN5CCN(C6CCN(C)CC6)CC5)cc4)cc3)nc12 [TCMDC-133865]
  % Inhibition: 83.09%

## O=C(Nc1ccc(-c2ccc(-c3nc4ccccc4[nH]3)s2)cc1)Nc1ccsc1 [TCMDC-133219]
  % Inhibition: 69.14%

## COc1cc2c(cc1OC)CN(CCCCc1ccc(NC(=O)c3cc(Cl)cc(Cl)c3)cc1)CC2 [TCMDC-138174]
  % Inhibition: -15.17%

## COc1ccc2nccc(N(C)CC3(O)CCC(NCc4cc5c(cn4)OCCO5)CC3)c2n1 (stereo not drawn) [TCMDC-134497]
  % Inhibition: 30.63%

## C=Cc1c(C2CCN(CCCCNC(=O)c3ccc(-c4ccc(C#N)cc4)cc3)CC2)ccc2c1CCCC2 [TCMDC-135273]
  % Inhibition: 38.74%

## Oc1ccc2[nH]c(-c3cccc(F)c3)nc2c1CN1CCC(N2CCCC2)CC1 [TCMDC-136357]
  % Inhibition: -60.35%

## S=C(NCCc1ccccc1)Nc1ccc2ncsc2c1 [TCMDC-139021]
  % Inhibition: -23.08%

## COc1cc2nc(N3CCC(CNC(=O)c4ccc(-c5ccc(C(=O)N(C)C)cc5OCCO)cc4)CC3)nc(N)c2cc1OC [TCMDC-138766]
  % Inhibition: -18.75%

## O=C(c1csc(-c2cccnc2)n1)N1CCc2cc3nccc(N4CCN5CCC[C@H]5C4)c3cc21 [TCMDC-140044]
  % Inhibition: 44.75%

## COc1cc(C)nc2ccc(NC(=O)Nc3ccc4nc(C)cc(OC)c4c3)cc12 [TCMDC-139138]
  % Inhibition: 8.428%

## CN(Cc1cccc(F)c1)C1CCN(c2cc(NC(=O)c3ccc(F)cc3)ccn2)C1 (stereo not drawn) [TCMDC-135004]
  % Inhibition: -24.42%

## O=[N+]([O-])c1ccc(Nc2nc(N/N=C/c3cccc(O)c3)nc(N3CCCC3)n2)cc1 [TCMDC-123855]
  % Inhibition: 36.76%

## Cc1ccc2c(N/N=C/c3cccc([N+](=O)[O-])c3)cc(C)nc2c1 [TCMDC-142072]
  % Inhibition: 87.02%

## CC1=C(C(=O)NC2CCC(CN3CCC(c4c[nH]c5ccccc45)CC3)CC2)Cc2ccccc21 (stereo not shown) [TCMDC-139755]
% Inhibition
  % Inhibition: 71.55%

## CN(C)c1ccc(CN2CCC(CNC(=O)c3cc(-c4ccccc4Cl)cs3)C2)cc1 (stereo not drawn) [TCMDC-134455]
  % Inhibition: 49.98%

## CC(=O)Nc1ccc(C(=O)Nc2cccc(-c3ccc(-c4nc5ccc(C(F)(F)F)cc5[nH]4)cc3)c2)cn1 [TCMDC-136832]
  % Inhibition: 60.22%

## CC(=O)Nc1ccc(CN2CCC(N(C)c3cc(NC(=O)c4cccs4)ccn3)CC2)cc1 [TCMDC-134971]
  % Inhibition: -6.674%

## CC[C@H]1CN2CC[C@@H]1C[C@H]2[C@H](O)c1cc(-c2cccnc2)nc2ccc(OC)cc12 [TCMDC-141335]
  % Inhibition: -21.27%

## CCn1c(-c2nonc2N)nc2c(-c3cccc(NC(=O)Nc4ccc5c(c4)CCC5)c3)ncc(OCCCN)c21 [TCMDC-136191]
  % Inhibition: 95.55%

## O=C(NCCN1CCCC1)c1cc(-c2ccc(Cl)c(O)c2)c(-c2ccncc2)o1 [TCMDC-135295]
  % Inhibition: 13.58%

## OC(CNCCCCCCNCC(O)c1ccc(Cl)c(Cl)c1)c1ccc(Cl)c(Cl)c1 (stereo not shown) [TCMDC-141987]
  % Inhibition: 99.2%

## CC(C)CCN1CCC(Oc2ccc(NC(=O)c3ccco3)cc2Cl)CC1 [TCMDC-133976]
  % Inhibition: 100.7%

## Cc1ccc(C)c(CN2CCC(CNC(=O)c3cc4ccc5cccnc5c4[nH]3)CC2)c1 [TCMDC-125280]
  % Inhibition: 17.56%

## COc1ccc(CCn2c(=N)c(C(=O)NCc3ccccc3)cc3c(=O)n4cccc(C)c4nc32)cc1 [TCMDC-124473]
  % Inhibition: 6.095%

## CN(C)CCNC(=O)c1cccc(-c2cnc3ccc(NCc4ccc(Cl)c(Cl)c4)nn23)c1 [TCMDC-136677]
  % Inhibition: 49.91%

## CNc1ccc(CNCc2ccc(-c3ccc(-c4nc5cccc(C)c5[nH]4)cc3)cc2)cc1.O=C(O)C(F)(F)F [TCMDC-132984]
  % Inhibition: 83.67%

## O=S(=O)(c1ccc(Oc2ccccc2)cc1)N(CCC(O)(C(F)(F)F)C(F)(F)F)Cc1cccc(O)c1 [TCMDC-133480]
  % Inhibition: 74.25%

## CCN(CC)CCCC(C)Nc1cc(C=Cc2ccccc2Cl)nc2cc(Cl)ccc12 (stereo not drawn) [TCMDC-124294]
  % Inhibition: 59.52%
